Source: PubChem
Insulin prom up – MIN6 insulin promoter up-regulation; MIN6 insulin promoter-GFP reporter, high-content imaging; active compounds read high; z-score at 5 µM; hit rate 0.3% among 190,000; AID 1625;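 active means z-score above 3 at 5 µM with at least 500 cells counted in the well; inconclusive means wells under 500 cells, flagged as cytotoxic or low count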
Efa HMGR inh – blocks class II HMG-CoA reductase of Enterococcus faecalis. purified E. faecalis HMGR, NADPH absorbance 340 nm kinetic. inhibition, % at 10 µM. hit rate 0.41% among 190,000;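 active means inhibition above a set limit, the median over all tested compounds plus 3 SD, cut at about 9.5% in these data; inconclusive means no clear call, values can overlap the other calls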;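 further: enzyme runs in reverse so mevalonate oxidation gives rising NADPH absorbance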
Insulin prom inh – TRM-6 insulin promoter activity inhibition | TRM-6 cells (human fetal islet line), insulin promoter-eGFP reporter, imaging; reporter expression induced with tamoxifen | inhibition, % at 2 µM | hit rate 0.9% among 130,000 | AID 1273;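 active means inhibition above the mean plus 3 SD, with well images judged a real hit on visual review, cut at about 60% in these data, passing the limit was not always enough; inconclusive means inhibition over the cutoff but images rejected on review; inactive means inhibition not above the cutoff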
Autophagy mod – alters autophagy in cells | MEF GFP-LC3 puncta imaging; test concentration mostly 10 µM | calls only at 10 µM (by protocol) | hit rate 0.98% among 190,000;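 active means percentage of spot-positive cells more than 3 SD above its plate mean, without a fluorescence outlier flag or 80% toxicity; inconclusive means no clear call, values can overlap the other calls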
Large screens that a line does not name were inactive. A selection: hits, their analogues and other compounds. The true share with any hit is near 1.9%.

Cc1cc(C2C(C#N)=C(N)Oc3n[nH]c(C)c32)c(C)s1 (configuration not stated)	Insulin prom up 3.4
Cc1cc(N2CCOCC2)ccc1/C=C\[N+](=O)[O-]	none
CCC(C)[C@@H](N)C(=O)N/N=C/c1cccc2nccnc12 (some centres not stated)	none (no result: Efa HMGR inh, Insulin prom inh, Autophagy mod)
CCOC(=O)C1CCN(C(=O)c2c(-c3ccccc3)noc2C)CC1	Efa HMGR inh 14 (no result: Insulin prom inh)
CCC1C(=O)N=C(SCC(=O)Nc2nc3ccccc3s2)NC1=O (configuration not stated)	none
O=C(CNC(=S)N(Cc1ccccc1)Cc1cccnc1)NCc1ccccc1	none
O=C(N/N=C/c1cc(Br)cc(Br)c1O)c1cccc(S(=O)(=O)N2CCOCC2)c1	none (no result: Efa HMGR inh, Insulin prom inh, Autophagy mod)
CC(=O)CCn1cnc([N+](=O)[O-])n1	none (no result: Insulin prom up)
Cc1c(C#N)c(O)n(C)c(=O)c1N=Nc1ccc(S(N)(=O)=O)cc1	Insulin prom inh 65 (no result: Insulin prom up)
COCCOC(=O)c1[nH]c2c(c1C)C(=O)CC(c1cccs1)C2 (configuration not stated)	Autophagy mod active
C[N+]12CCCCC1C(COC(=O)c1ccc3c(c1)OCO3)CCC2 (configuration not stated)	Insulin prom inh 75
C/C(CC(=O)Nc1c(C)cc(C)cc1C)=N\NC(=O)c1cnccn1	none (no result: Insulin prom up)
O=C(Nc1ccc(Cl)cc1)c1cc2nc(-c3ccco3)cc(C(F)(F)F)n2n1	Insulin prom inh 71.4
COc1ccccc1NC(=O)Cn1cnc2c(cnn2-c2ccccc2)c1=O	Efa HMGR inh 12
CC(=O)CC1=NC(C)(C)Cc2ccccc21	Efa HMGR inh 12
O=C(N/N=C/C=C/c1ccco1)c1cccnc1	Insulin prom inh 100
CC(C)(C)NC(=O)C(c1cccs1)N(Cc1cccs1)C(=O)c1ccc(CN2CCOCC2)o1 (configuration not stated)	none
Cn1c(SCC(=O)Nc2cc(Cl)cc(Cl)c2)nnc1-c1ccc2nonc2c1	none (no result: Efa HMGR inh, Insulin prom inh, Autophagy mod)
COc1cc(NC(=O)c2cc(Cl)ccc2Cl)ccc1-c1cc2ccccc2oc1=O	Autophagy mod active
COC(=O)C1=C(N)n2c(s/c(=C\c3cccnc3)c2=O)=C(C(=O)OC)C1c1cccnc1 (configuration not stated)	Insulin prom up 3.2
CCNc1nc(Cl)nc(NCCOc2ccc(C)cc2)n1	none
CS(=O)(=O)N1CCN(c2ncccn2)CC1	Insulin prom inh 83 (no result: Insulin prom up)
Cc1ccc(C(=O)CSc2nnc(C)s2)cc1	none
O=C(CC1(O)C(=O)N(Cc2cccc3ccccc23)c2ccccc21)c1cccnc1 (configuration not stated)	Autophagy mod active (no result: Insulin prom up)
Cc1ccc(NC(=O)CCn2nc([N+](=O)[O-])cc2C)nc1	none
CC1(C)Cc2c(C#N)c(NCc3ccco3)nc(-c3ccco3)c2CO1	Efa HMGR inh 12.3
O=C(Nc1ccc2c(c1)C(=O)N(CC1CCCO1)C2=O)c1ccccc1Br (configuration not stated)	Efa HMGR inh 12
Cc1ccc(S(=O)(=O)N2C(=O)/C(=C3\SC(=S)NC3=O)c3ccccc32)cc1	none (no result: Efa HMGR inh, Insulin prom inh, Autophagy mod)
Oc1c(/C=C/C=C/C=Nc2ccccc2)sc(=S)n1Cc1ccccc1	Insulin prom up 3.27 (no result: Efa HMGR inh, Insulin prom inh, Autophagy mod)
Cc1cccc2cc3c(N)c(C#N)sc3nc12	none (no result: Insulin prom inh)
Cc1ccc(-c2nnn(CC(=O)N(C)C3CCCCC3)n2)o1	Insulin prom inh 74
COc1ccc(OC)c(NS(=O)(=O)c2ccc(N3CCCC3=O)cc2)c1	Autophagy mod active (no result: Insulin prom inh)
O=C(CSc1nc2[nH]ncc2c(=O)[nH]1)NCc1ccc(F)cc1	none
Cc1c(NC(=O)CN2CCN(c3ccc(F)cc3)CC2)c(=O)n(-c2ccccc2)n1C	none
Cc1ccc(C2=NC3(CCCCC3)NC2=S)cc1	Insulin prom inh 62
Cc1ccc(NC(=O)c2cc(N3C(=O)CCC3=O)ccc2N2CCOCC2)cc1	Autophagy mod active (no result: Insulin prom inh)
CN(C)Cc1ccccc1Sc1ccc(O)cc1O	none
Cc1cc(C(=O)NCc2ccccc2)c(=O)[nH]c1C	Insulin prom inh 73
CC1(C)Cc2c(sc3ncnc(N)c23)CO1	Insulin prom inh 83
CN1C(=O)/C(=C/C=C2\SCCN2C)SC1=S	none
Cc1ccc(Cl)c(NC(=O)COC(=O)c2ccccc2C(=O)c2ccc(Cl)c([N+](=O)[O-])c2)c1Cl	Autophagy mod active
O=C1Nc2ccccc2S/C1=C/c1cccs1	none (no result: Efa HMGR inh, Insulin prom inh, Autophagy mod)
Cc1[nH]c2ccccc2c1C(=O)COC(=O)CCS(=O)(=O)c1ccccc1Cl	none
CCN(CC)C(=S)NCCc1ccccc1	Efa HMGR inh 12
Nn1c(SCc2c(F)cccc2F)nnc1-c1ccccn1	none (no result: Efa HMGR inh, Insulin prom inh, Autophagy mod)
